According to PubChem BioAssay AID652120 (NMMLSC, 2013):
The source made the active and inactive calls.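 Rule for the calls: active = viability below 50% at the top dose and a half-maximal effect concentration under 10 µM; inactive = the rest.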

Assay: viability of NIH 3T3 fibroblasts – cell-based, CellTiter-Glo, Powder Set01 subset01, cytotoxicity control for AML myeloid differentiation project, dose response (AID 652120)

SMILES	outcome
O=C(CCNC(=O)c1ccc(Cl)cc1)NC1CCCc2ccccc21 (stereo not drawn)	inactive
O=C(O)c1cccnc1Nc1ccc(Cl)cc1	inactive
Cc1ccc(Nc2nc(=O)c3cccnc3s2)c(Br)c1	inactive
